Holding throughout (conditions): mRNA level, 48 h; actives raise or lower the signal
Read-out in assay [1]: JUN Transcription Factor, JUN (gene 3725)
Put plainly: LTEA_HepaRG_JUN: Life Technologies and Expression Analysis (LTEA) Assay for JUN Transcription Factor using HepaRG (AID 2283513). Summed up: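 Cells plated 48 h, medium switched to serum-free induction medium, then dosed 48 h (100 uM top, half-log dilutions, 0.5% DMSO). RNA isolated; JUN measured by qRT-PCR against three housekeeping genes; gain or loss fitted relative to DMSO.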

Read-out in assay [2]: Lipase C (LIPC), LIPC (gene 3990)
Put plainly: LTEA_HepaRG_LIPC: Life Technologies and Expression Analysis (LTEA) Assay for Lipase C (LIPC) using HepaRG (AID 2283514). The method in brief:
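HepaRG cells, 48 h after plating, treated in duplicate for 48 h in serum-free induction medium over 8 half-log concentrations from 100 uM, 0.5% DMSO. LIPC mRNA by TaqMan qRT-PCR normalized to ACTB/GAPDH/POLR2A; bidirectional fit versus DMSO.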

Read-out in assay [3]: Lipoprotein lipase (LPL), LPL (gene 4023)
The experiment in a line: LTEA_HepaRG_LPL: Life Technologies and Expression Analysis (LTEA) Assay for Lipoprotein lipase (LPL) using HepaRG (AID 2283515). The method in brief:
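Differentiated HepaRG cells, plated 48 h, then exposed 48 h in serum-free induction medium to 8 concentrations (top 100 uM, half-log steps) in 0.5% DMSO, duplicate. LPL mRNA measured by qRT-PCR, normalized to ACTB, GAPDH and POLR2A.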

Read-out in assay [4]: MicroRNA 122 (MIR122), gene 406906
Put plainly: LTEA_HepaRG_MIR122: Life Technologies and Expression Analysis (LTEA) Assay for MicroRNA 122 (MIR122) using HepaRG (AID 2283516). Further: the transcript read is the microRNA miR-122. The method in brief:
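HepaRG plated 48 h, switched to serum-free induction medium, then treated in duplicate for 48 h (100 uM top, half-log steps, 0.5% DMSO vehicle). RNA isolated, qRT-PCR performed, concentration-response fitted both directions relative to DMSO.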

Read-out in assay [5]: matrix metalloproteinase-10 (MMP10), MMP10 (gene 4319)
The experiment in a line: LTEA_HepaRG_MMP10: Life Technologies and Expression Analysis (LTEA) Assay for matrix metalloproteinase-10 (MMP10) using HepaRG (AID 2283517). The method in brief:
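Differentiated HepaRG cells in serum-free induction medium exposed 48 h in duplicate to 8-point half-log series up to 100 uM in 0.5% DMSO. mRNA quantified by qRT-PCR, normalised to ACTB, GAPDH, POLR2A; bidirectional fit versus DMSO.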

Read-out in the next assay: MYC, MYC (gene 4609)
The experiment in a line: LTEA_HepaRG_MYC: Life Technologies and Expression Analysis (LTEA) Assay for MYC using HepaRG (AID 2283518). The method in brief: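 HepaRG, ~100,000 cells/well, collagen I; 48 h plating; serum-free induction medium; 48 h dosing, duplicate, 100 uM top, half-log, 0.5% DMSO; total RNA → qRT-PCR MYC; gain/loss fit vs DMSO.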

Read-out in assay [6]: matrix metalloproteinase-3 (MMP3), MMP3 (gene 4314)
The experiment in a line: LTEA_HepaRG_MMP3: Life Technologies and Expression Analysis (LTEA) Assay for matrix metalloproteinase-3 (MMP3) using HepaRG (AID 2283519). Summed up:
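HepaRG cells (~100,000/well) in serum-free induction medium were dosed in duplicate for 48 h with an 8-point half-log series from 100 uM, 0.5% DMSO. MMP3 mRNA was quantified by Fluidigm TaqMan qRT-PCR, normalized to three housekeeping genes.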

Read-out in assay [7]: Paternally Expressed 10 (PEG10), PEG10 (gene 23089)
The experiment in a line: LTEA_HepaRG_PEG10: Life Technologies and Expression Analysis (LTEA) Assay for Paternally Expressed 10 (PEG10) using HepaRG (AID 2283520). The method in brief:
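HepaRG, 48 h post-plating → serum-free induction medium → 48 h chemical exposure (duplicate, 8-pt, max 100 uM, half-log, 0.5% DMSO) → lysis in RLT → TaqMan qRT-PCR for PEG10, ACTB/GAPDH/POLR2A normalisation.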

Read-out in assay [8]: Protein phosphatase 2A (PPP2R4), PTPA (gene 5524)
Put plainly: LTEA_HepaRG_PPP2R4: Life Technologies and Expression Analysis (LTEA) Assay for Protein phosphatase 2A (PPP2R4) using HepaRG (AID 2283522). Summed up:
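Readout is PPP2R4 transcript level by microfluidic qRT-PCR after 48 h chemical treatment of human HepaRG liver cells. Concentrations spanned 100 uM downward in half-log steps; gain or loss of signal was fitted relative to DMSO.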

Read-out in assay [9]: Nuclear factor NF-kappa-B p105 subunit (Homo sapiens) (UniProt P19838)
The experiment in a line: LTEA_HepaRG_NFKB1: Life Technologies and Expression Analysis (LTEA) Assay for Nuclear Factor Kappa B Subunit 1 (NFKB1) using HepaRG (AID 2283521).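 On outcome: TaqMan qRT-PCR transcript normalised to ACTB GAPDH and POLR2A housekeeping genes.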 Summed up:
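Differentiated human HepaRG cells were exposed for 48 h in serum-free induction medium to eight concentrations (top 100 uM, half-log steps, 0.5% DMSO), in duplicate. NFKB1 mRNA was measured by TaqMan qRT-PCR, normalized to ACTB/GAPDH/POLR2A, and fitted bidirectionally against DMSO.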

The source made the active and inactive calls. How the source made its calls: active means hit-call score of the fitted dose curve at least 0.9, where 1 is the maximum; inactive means score below 0.9.

Chain of Nuclear factor NF-kappa-B p105 subunit (Homo sapiens) (P19838 whole entry, looked up): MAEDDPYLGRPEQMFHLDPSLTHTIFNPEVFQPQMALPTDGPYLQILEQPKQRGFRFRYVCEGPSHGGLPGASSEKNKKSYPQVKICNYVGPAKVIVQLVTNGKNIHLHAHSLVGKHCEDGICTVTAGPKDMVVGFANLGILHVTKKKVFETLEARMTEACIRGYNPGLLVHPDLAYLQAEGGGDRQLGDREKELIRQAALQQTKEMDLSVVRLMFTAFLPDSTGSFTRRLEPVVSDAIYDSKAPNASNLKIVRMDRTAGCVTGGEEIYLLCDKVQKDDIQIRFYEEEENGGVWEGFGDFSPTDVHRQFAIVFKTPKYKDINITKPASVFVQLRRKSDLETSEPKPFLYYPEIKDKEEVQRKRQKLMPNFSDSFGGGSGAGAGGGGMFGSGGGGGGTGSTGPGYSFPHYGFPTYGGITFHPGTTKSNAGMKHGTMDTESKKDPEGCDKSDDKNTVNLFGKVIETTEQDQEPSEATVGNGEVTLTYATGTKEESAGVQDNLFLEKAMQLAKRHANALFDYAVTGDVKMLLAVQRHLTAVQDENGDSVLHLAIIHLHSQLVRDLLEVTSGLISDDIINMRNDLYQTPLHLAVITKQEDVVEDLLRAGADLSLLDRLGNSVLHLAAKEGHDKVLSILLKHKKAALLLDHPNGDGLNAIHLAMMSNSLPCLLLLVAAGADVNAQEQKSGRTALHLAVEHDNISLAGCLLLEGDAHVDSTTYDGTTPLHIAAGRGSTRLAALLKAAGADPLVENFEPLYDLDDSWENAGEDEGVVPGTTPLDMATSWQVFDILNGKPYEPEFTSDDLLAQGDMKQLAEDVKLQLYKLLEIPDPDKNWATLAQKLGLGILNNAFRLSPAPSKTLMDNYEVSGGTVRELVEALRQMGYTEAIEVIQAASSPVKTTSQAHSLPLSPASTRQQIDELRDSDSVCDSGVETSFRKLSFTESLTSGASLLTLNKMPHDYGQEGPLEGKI

Consider `CCCCCCCCCCCCc1ccccc1`, for which the outcome in assay [1] is “inactive”; in [2] it was “inactive”; in assay [3] it was “inactive”; in assay [4] it was “inactive”; in [5] it was “inactive”; with MYC, MYC (gene 4609) it was “inactive”. Moreover, the outcome in assay [6], in assay [7] and in assay [8] was inactive.
One may read the AC50 as the midpoint of the concentration-response curve, whichever way the signal moves. On to `Cc1ccc(N)cc1O`, for which the outcome in assay [1] was “inactive”; in [2] it was “inactive”; in assay [4], “inactive”; in assay [5], “inactive”; with MYC, MYC (gene 4609) it was “inactive”; in assay [6], “inactive”. The call in [7] and in [8] was inactive. In assay [3], the AC50 was 31.8 µM (active).
For the compound `CC(C)CCO`, the outcome in assay [1] was “inactive”; in [2], “inactive”; in assay [3], “inactive”; in assay [4] it was “inactive”; in assay [5], “inactive”; with MYC, MYC (gene 4609), “inactive”. The compound was called inactive in [6], in assay [7], in assay [9] and in assay [8].
Take `CC(C)=CCCC(C)CCO` (stereo not drawn): the outcome is “inactive” in assay [1]; “inactive” in assay [2]; “inactive” in assay [3]; “inactive” in [4]; “inactive” in assay [5]; “inactive” in the assay with MYC, MYC (gene 4609). The outcome in assay [6], in assay [7], in assay [9] and in assay [8] was inactive.
As for `COc1ccc2sc(C(=O)Nc3nnn[nH]3)c(OC(C)C)c2c1`, the compound was called inactive in assay [1], in assay [2], in assay [5] and in assay [8]. Moreover, the concentration at half-maximal activity (AC50) in assay [3] was 12.7 µM (active); in assay [4], 80.2 µM (active); with MYC, MYC (gene 4609), 38 µM (active); in assay [6], 27.1 µM (active); in assay [7], 35.8 µM (active).
In the case of `Cn1cnc([N+](=O)[O-])c1Sc1ncnc2nc[nH]c12`, the result in assay [1], in assay [3], in [5] and in [8] was inactive. In addition, the half-maximal activity concentration (AC50) in [2] is 17.7 µM (active); in assay [4], 4.54 µM (active); with MYC, MYC (gene 4609), 6.38 µM (active); in [6] it was 1.9 µM (active); in assay [7] it was 1.66 µM (active).
Consider `COc1ccc(/C=C/S(=O)(=O)NC(=O)c2ccc(C)cc2Cl)cc1`, for which the outcome in [1] is “inactive”; in assay [2], “inactive”; in assay [3] it was “inactive”; in assay [4], “inactive”; in assay [5], “inactive”; with MYC, MYC (gene 4609), “inactive”. Further, the result in [6] and in [9] was inactive. In addition, the half-maximal activity concentration (AC50) in assay [7] was 75.3 µM (active); in assay [8], 0.11 µM (active).
Turning to `CC/C(=C\C(=N/O)C(N)=O)C(C)[N+](=O)[O-]` (stereo not drawn), the outcome in assay [1] is “inactive”; in assay [2], “inactive”; in assay [3], “inactive”; in assay [4], “inactive”; in assay [5] it was “inactive”; with MYC, MYC (gene 4609), “inactive”. In addition, the result in assay [6], in assay [7] and in assay [8] was inactive.
Take `CCOC(=O)COc1ccc2c(c1)CC(NCC(O)c1cccc(Cl)c1)CC2` (stereo not drawn): the outcome in assay [1] is “inactive”; in assay [3], “inactive”; in [4] it was “inactive”; in assay [5], “inactive”; in the assay with MYC, MYC (gene 4609), “inactive”; in assay [6] it was “inactive”. Moreover, the call in [7], in [9] and in assay [8] was inactive. Besides, the AC50 in assay [2] was 45.8 µM (active).
Take `COCCOCCOCCOC`: the outcome was “inactive” in assay [1]; “inactive” in assay [2]; “inactive” in assay [3]; “inactive” in assay [4]; “inactive” in assay [5]; “inactive” with MYC, MYC (gene 4609). The outcome in assay [6], in assay [7], in [9] and in assay [8] was inactive.
Regarding `CC(C)=CCC/C(C)=C/CO`, the outcome in assay [1] is “inactive”; in [2], “inactive”; in assay [3], “inactive”; in assay [4], “inactive”; in [5], “inactive”; with MYC, MYC (gene 4609), “inactive”. The call in [6], in assay [7], in assay [9] and in [8] was inactive.
Regarding `Clc1nc(Cl)c(Cl)c(Cl)c1Cl`, the outcome is “inactive” in [1]; “inactive” in assay [2]; “inactive” in assay [3]; “inactive” in assay [4]; “inactive” in [5]; “inactive” with MYC, MYC (gene 4609). Besides, the compound was classed as inactive in assay [6], in assay [7] and in [8].
For `O=C(O)c1cccc(N(Cc2cccnc2)c2ccc(OC(F)F)c(OC(F)F)c2)c1`, the outcome in [1] is “inactive”; in [2] it was “inactive”; in assay [3], “inactive”; in assay [4] it was “inactive”; with MYC, MYC (gene 4609), “inactive”; in [8], “inactive”. For the same compound, the AC50 in assay [5] is 91.7 µM (active); in assay [6] it was 80.4 µM (active); in [7], 50 µM (active); in assay [9], 0.576 µM (active).
For the compound `C1N2CN3CN1CN(C2)C3`, the outcome in [1] is “inactive”; in assay [2] it was “inactive”; in assay [3], “inactive”; in [4], “inactive”; in [5] it was “inactive”; with MYC, MYC (gene 4609), “inactive”. Further, the compound was classed as inactive in [6], in assay [7], in assay [9] and in assay [8].
For `O=C(O)CCN(C1(C(=O)NO)CCCC1)S(=O)(=O)c1ccc(Oc2ccc(F)cc2)cc1`, the outcome was “inactive” in assay [1]; “inactive” in assay [2]; “inactive” in assay [3]; “inactive” in assay [4]; “inactive” in assay [5]; “inactive” with MYC, MYC (gene 4609). In addition, the compound was classed as inactive in [6], in [7], in assay [9] and in assay [8].
Regarding `Nc1cccc(N)c1`, the outcome was “inactive” in [1]; “inactive” in assay [2]; “inactive” in assay [3]; “inactive” in assay [4]; “inactive” in assay [5]; “inactive” in the assay with MYC, MYC (gene 4609). Moreover, the outcome in [6], in assay [7], in assay [9] and in [8] was inactive.
As for `C=CC(=C)CCC=C(C)C`, the outcome is “inactive” in assay [1]; “inactive” in assay [2]; “inactive” in assay [3]; “inactive” in assay [4]; “inactive” in assay [5]; “inactive” with MYC, MYC (gene 4609). Besides, the compound was called inactive in [6], in [7], in assay [9] and in assay [8].
For `Cn1c(=O)cc(Oc2ccc(F)cc2F)c2cnc(NCC(C)(C)O)nc21`, the call in [1], in assay [2], in assay [4], in assay [5], in assay [7] and in [8] was inactive. The half-maximal activity concentration (AC50) in assay [3] was 9.98 µM (active); in the assay with MYC, MYC (gene 4609), 22.1 µM (active); in [6], 22.1 µM (active).
In the case of `CCOC(=O)CC(CC(=O)OCC)(OC(C)=O)C(=O)OCC`, the outcome is “inactive” in assay [1]; “inactive” in assay [2]; “inactive” in assay [3]; “inactive” in assay [4]; “inactive” in [5]; “inactive” with MYC, MYC (gene 4609). For the same compound, the result in [6], in [7], in assay [9] and in [8] was inactive.
Regarding `O=c1n(CC2CO2)c(=O)n(CC2CO2)c(=O)n1CC1CO1` (stereo not drawn), the outcome was “inactive” in [1]; “inactive” in assay [3]; “inactive” in assay [4]; “inactive” in assay [5]; “inactive” with MYC, MYC (gene 4609); “inactive” in assay [6]. The outcome in assay [7], in assay [9] and in assay [8] was inactive. For the same compound, in assay [2], the AC50 is 71.5 µM (active).
Turning to `O=C1CCCCCN1`, the outcome in [1] is “inactive”; in [2], “inactive”; in assay [3], “inactive”; in assay [4], “inactive”; in assay [5] it was “inactive”; with MYC, MYC (gene 4609), “inactive”. Further, the compound was classed as inactive in assay [6], in assay [7], in [9] and in assay [8].

The record behind these values is PubChem BioAssay (EPA / NIEHS).
